Assay results from the supplement of paper PMC3545927.
Some of the results follow. How many sequences the whole screen found active is unknown.

Biological target: furin, P09958
Assay: furin cleavage Z-score vs untreated control; higher = more cleavage, active = 3.5 or more, inactive = 1 or less, 8 variable residues between constant flanks
Summary of the method: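 Furin cleavage was scored on 8-mer peptides joined to a cDNA oligonucleotide and bound to magnetic beads at the N-terminus. Digestion with purified furin (1:10 enzyme:substrate, 0.01 ml, 50 mM HEPES pH 7.5, CaCl2, NaCl) lasted 7.5, 15 or 30 min. Freed DNA was tagged with adapters by PCR, sequenced and counted; the cleavage Z-score is the lowess-adjusted log count versus furin-free reactions, scaled by median absolute deviation.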

Chain of furin, P09958 (P09958 whole entry): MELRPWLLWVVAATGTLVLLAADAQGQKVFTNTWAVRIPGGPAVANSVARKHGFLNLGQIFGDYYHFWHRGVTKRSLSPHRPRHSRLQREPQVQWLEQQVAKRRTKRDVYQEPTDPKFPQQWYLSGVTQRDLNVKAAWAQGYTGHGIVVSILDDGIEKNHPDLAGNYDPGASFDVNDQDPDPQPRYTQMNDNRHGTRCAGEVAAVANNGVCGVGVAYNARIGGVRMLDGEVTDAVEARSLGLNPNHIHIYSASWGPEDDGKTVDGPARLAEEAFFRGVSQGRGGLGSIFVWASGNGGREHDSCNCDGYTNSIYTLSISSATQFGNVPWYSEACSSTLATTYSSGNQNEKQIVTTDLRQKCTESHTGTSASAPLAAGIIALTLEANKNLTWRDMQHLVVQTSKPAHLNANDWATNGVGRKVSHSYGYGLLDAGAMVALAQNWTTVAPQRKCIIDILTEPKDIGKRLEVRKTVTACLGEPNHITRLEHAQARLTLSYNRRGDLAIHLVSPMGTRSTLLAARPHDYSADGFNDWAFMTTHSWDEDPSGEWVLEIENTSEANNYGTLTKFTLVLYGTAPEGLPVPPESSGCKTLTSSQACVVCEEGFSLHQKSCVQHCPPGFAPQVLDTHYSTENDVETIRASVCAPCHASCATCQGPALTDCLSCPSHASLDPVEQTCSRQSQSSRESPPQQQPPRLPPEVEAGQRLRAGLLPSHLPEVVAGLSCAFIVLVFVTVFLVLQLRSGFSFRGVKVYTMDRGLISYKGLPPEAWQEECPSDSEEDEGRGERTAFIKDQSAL

CAVVCCSPSYAGNASASA [HC2059]
furin cleavage Z-score (7.5 min): 0.343 (inactive) | furin cleavage Z-score (15 min): 0.71 (inactive) | furin cleavage Z-score (30 min): -0.572 (inactive)

CANTNGSWHLAGNASASA [HC368]
furin cleavage Z-score (7.5 min): -0.455 (inactive) | furin cleavage Z-score (15 min): 0.77 (inactive) | furin cleavage Z-score (30 min): -0.519 (inactive)

CARRQPIPKAAGNASASA [HC191]
furin cleavage Z-score (7.5 min): -0.467 (inactive) | furin cleavage Z-score (15 min): -0.696 (inactive) | furin cleavage Z-score (30 min): -2.34 (inactive)

CARKARWLRAAGNASASA [FS-2262]
furin cleavage Z-score (7.5 min): 8.22 (active) | furin cleavage Z-score (15 min): 9.39 (active) | furin cleavage Z-score (30 min): 8.11 (active)

CARRKRYAEHAGNASASA [FS-3056]
furin cleavage Z-score (7.5 min): 8.67 (active) | furin cleavage Z-score (15 min): 11.2 (active) | furin cleavage Z-score (30 min): 9.71 (active)

CAEDAASLRAAGNASASA [HC1536]
furin cleavage Z-score (7.5 min): 1.18 | furin cleavage Z-score (15 min): 0.0869 (inactive) | furin cleavage Z-score (30 min): 0.0662 (inactive)

CARRGRAGSDAGNASASA [FS-2065]
furin cleavage Z-score (7.5 min): -0.603 (inactive) | furin cleavage Z-score (15 min): -0.507 (inactive) | furin cleavage Z-score (30 min): -0.432 (inactive)

CARRGRPGLKAGNASASA [FS-2066]
furin cleavage Z-score (7.5 min): -0.499 (inactive) | furin cleavage Z-score (15 min): -1.08 (inactive) | furin cleavage Z-score (30 min): -0.201 (inactive)

CARDPRAAIQAGNASASA [FS-2905]
furin cleavage Z-score (7.5 min): -0.00694 (inactive) | furin cleavage Z-score (15 min): -0.144 (inactive) | furin cleavage Z-score (30 min): 0.0435 (inactive)

CARKARYAIQAGNASASA [FS-1901]
furin cleavage Z-score (7.5 min): 1.15 | furin cleavage Z-score (15 min): 3.07 | furin cleavage Z-score (30 min): 5.59 (active)

CARRGRAARHAGNASASA [FS-1609]
furin cleavage Z-score (7.5 min): 7.16 (active) | furin cleavage Z-score (15 min): 6.27 (active) | furin cleavage Z-score (30 min): 7.79 (active)

CAVVCCSMSAAGNASASA [HC2083]
furin cleavage Z-score (7.5 min): 0.0703 (inactive) | furin cleavage Z-score (15 min): -1.17 (inactive) | furin cleavage Z-score (30 min): -0.85 (inactive)
